# Measurements as given in the supplement of paper PMC9135407.
# Values joined by “and” are separate entries in the source; they are usually repeats but may differ in a detail not shown here. Identical values can stand only once. Counter-ions that a name gives are not always drawn. About 620 (11%) of roughly 5,800 compounds showed activity. The sample holds actives, similar compounds and a random draw of the others, so the mix is not that of the screen. Values without a mark were called inactive.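 How the source made its calls: active = score above a cut-off or among the top three wells of a plate; in these data no inactive exceeds 0.85.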
# Test system: primary human hepatic stellate cells (donor 1)
# Assay: scaled lipid accumulation score (0 = DMSO-like, 1 = nortriptyline-like); higher = stronger HSC inactivation (lipid re-accumulation), active = hit call of the paper
# Conditions: 48 h
# [1] = library stock concentration: 3.33 mM
# [2] = library stock concentration: 10 mM
# [3] = library stock concentration: 1 mM
# [4] = library stock concentration: 80 uM
# [5] = library stock concentration: 400 uM
# [6] = library stock concentration: 2 mM
smiles,measurement,setting,value
CC(/C=C1\SC(=S)N(CC(=O)O)C1=O)=C\c1ccccc1 [Epalrestat],scaled lipid accumulation score,[1],≤ 0
same,scaled lipid accumulation score,[2],≤ 0
O=C(O)CCCC=CCC1C2CCC(O2)C1CNNC(=O)Nc1ccccc1 (stereo not given),scaled lipid accumulation score,[3],≤ 0 and ≤ -0.021
O=C(O)[C@]1(O)C[C@@H](O)[C@@H](O)[C@H](O)C1 [Quinic acid],scaled lipid accumulation score,,≤ 0
Cc1c(C(=O)c2ccccc2)c(N)c(-c2ccccc2)n1Cc1ccc(Cl)cc1,scaled lipid accumulation score,[3],≤ 0
CCCCCCCCCCCCCCCCCCOC[C@H](COP(=O)([O-])OCC[N+](C)(C)C)OC(C)=O,scaled lipid accumulation score,[3],≤ 0 and ≤ -0.021
CC(=O)Nc1nc(C)c(-c2ccc(Cl)c(S(=O)(=O)NCCO)c2)s1,scaled lipid accumulation score,[4],≤ -0.016
same,scaled lipid accumulation score,[5],≤ -0.016
same,scaled lipid accumulation score,[6],≤ -0.016
same,scaled lipid accumulation score,[1],≤ 0
same,scaled lipid accumulation score,[2],≤ 0 and ≤ -0.016
O=c1oc2c(O)c(O)cc3c(=O)oc4c(O)c(O)cc1c4c23 [Ellagic acid],scaled lipid accumulation score,[4],≤ 0
same,scaled lipid accumulation score,[5],≤ 0
same,scaled lipid accumulation score,[6],≤ 0
same,scaled lipid accumulation score,[2],≤ 0
O=C(c1cccc(Cl)c1F)N1CCN(Cc2cccc(Nc3nccs3)n2)CC1,scaled lipid accumulation score,[1],≤ 0
same,scaled lipid accumulation score,[2],0.453
CN(C)c1ccc(-c2nc3c(N4CCN(CC(=O)Nc5nccs5)CC4)c(Cl)cnc3[nH]2)cc1,scaled lipid accumulation score,[1],0.858 (active)
same,scaled lipid accumulation score,[2],0.949 (active)
"CCCCC/C=C/C=C1/C(=O)C=C[C@@H]1C/C=C\CCCC(=O)O [15-deoxy-.DELTA.12,14-Prostaglandin J2]",scaled lipid accumulation score,[3],≤ 0
CSc1ccc(C(=O)c2[nH]c(=O)[nH]c2C)cc1 [Enoximone],scaled lipid accumulation score,[2],0.125
Cc1cc(NC2CCCCC2)nc(-n2nc(C)cc2C)n1,scaled lipid accumulation score,[2],≤ -0.03
COc1c(C)cnc(Cn2cnc3c(Cl)nc(N)nc32)c1C [listing 1 of 2 here],scaled lipid accumulation score,[1],0.885 (active)
COc1ccc2[nH]c([S+]([O-])Cc3ncc(C)c(OC)c3C)nc2n1 (stereo not given) [Tenatoprazole],scaled lipid accumulation score,library stock concentration: 5.8 mM,0.081
COc1c(C)cnc(Cn2cnc3c(Cl)nc(N)nc32)c1C [listing 2 of 2 here],scaled lipid accumulation score,[2],0.768
N#CC(=Cc1cc(Cl)cc(Cl)c1)c1cccnc1,scaled lipid accumulation score,library stock concentration: 18.2 mM,0.033
CN(C[C@@H]1COCCO1)S(=O)(=O)Nc1ccc2ccc3ncc(-c4cnn(C)c4)cc3c(=O)c2c1,scaled lipid accumulation score,[1],≤ 0
same,scaled lipid accumulation score,[2],≤ 0
O.O.O.O.O.O.O.O.O.O.O.O.O.O.O.O.O=S(=O)([O][Al])OC[C@H]1O[C@@](COS(=O)(=O)[O][Al])(O[C@H]2O[C@H](COS(=O)(=O)[O][Al])[C@@H](OS(=O)(=O)[O][Al])[C@H](OS(=O)(=O)[O][Al])[C@H]2OS(=O)(=O)[O][Al])[C@@H](OS(=O)(=O)[O][Al])[C@@H]1OS(=O)(=O)[O][Al] [Sucralfate sodium (10% w/v in dmso)],scaled lipid accumulation score,library stock concentration: 900 uM,≤ 0
COc1ccc2[nH]c(I)c(CCNC(C)=O)c2c1 [2-Iodomelatonin],scaled lipid accumulation score,[2],0.011
CN(C)CCCn1cc(C2=C(c3c[nH]c4ccccc34)C(=O)NC2=O)c2ccccc21 [Bisindolylmaleimide I],scaled lipid accumulation score,[1],0.663
CN(C)CCCn1cc(C2=C(c3c[nH]c4ccccc34)C(=O)NC2=O)c2ccccc21 [listing 1 of 2 here],scaled lipid accumulation score,[1],0.071
same,scaled lipid accumulation score,[2],0.777
same,scaled lipid accumulation score,library stock concentration: 12.1 mM,0.519
COc1ccc2c(c1)c(C1=C(c3c[nH]c4ccccc34)C(=O)NC1=O)cn2CCCN(C)C,scaled lipid accumulation score,[3],0.018
same,scaled lipid accumulation score,[1],0.054 and ≤ 0
same,scaled lipid accumulation score,[2],0.706
CN(C)CCCn1cc(C2=C(c3c[nH]c4ccccc34)C(=O)NC2=O)c2ccccc21 [listing 2 of 2 here],scaled lipid accumulation score,[2],1.04 (active)
CCCCC[C@H](O)/C=C/C=C\C/C=C\C/C=C\CCCC(=O)O,scaled lipid accumulation score,library stock concentration: 100 uM,≤ -0.02
COc1nc(C)cnc1NS(=O)(=O)c1cccnc1-c1ccc(-c2nnco2)cc1 [Zibotentan (ZD4054)],scaled lipid accumulation score,[1],≤ 0
same,scaled lipid accumulation score,[2],≤ 0
OCC(O)C(O)CO (stereo not given) [Erythritol],scaled lipid accumulation score,[1],≤ 0
same,scaled lipid accumulation score,[2],≤ -0.001
CNCCCN1c2ccccc2CCc2ccccc21.Cl [Desipramine hydrochloride] [listing 1 of 2 here],scaled lipid accumulation score,[2],1.15 (active)
CNCCCN1c2ccccc2CCc2ccccc21.Cl,scaled lipid accumulation score,[2],0.969 (active)
CNCCCN1c2ccccc2CCc2ccccc21 [Desipramine hydrochloride],scaled lipid accumulation score,library stock concentration: 6.6 mM,0.471
same,scaled lipid accumulation score,[2],0.667
CNCCCN1c2ccccc2CCc2ccccc21.Cl [Desipramine hydrochloride] [listing 2 of 2 here],scaled lipid accumulation score,,0.887 (active)
CCCCC1CCC(c2nc(-c3ccncc3)no2)CC1 (stereo not given),scaled lipid accumulation score,[3],0.03
same,scaled lipid accumulation score,[2],≤ -0.001
